# According to PubChem BioAssay (Tox21):
# Inconclusive results are not listed. Active and inactive are the calls of the source. The call rests on the fitted dose curve; in most records, active means well fitted activation curve with a large enough effect in the signal ratio in the repeat runs (not every such curve was filed as active); inconclusive means weak or mixed curves; inactive means flat fitted curve, though single readings scatter; the % refers to the signal ratio.
# Assay: qHTS assay to identify small molecule agonists of the hypoxia (HIF-1) signaling pathway (AID 1224846)
# Conditions: HRE-bla ME-180 cells, beta-lactamase ratio, 17 h; series mostly up to 76.8 µM
# Method in brief: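 Compounds from the Tox21 10K library, dissolved in DMSO, are tested for induction of a hypoxia response element–controlled beta-lactamase reporter in ME-180 cells. Exposure lasts 17 hrs at 37C after a 5 hr settling period, followed by CCF4-AM FRET substrate.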
# On the % scale 0 is the no-effect control and ±100 the full control effect.
SMILES,outcome,activation
CC1(C)C(=O)N(CO)C(=O)N1CO,inactive,–
CCOC(=O)CN,inactive,–
O=C1OC(=O)c2ccc3c4c(ccc1c24)C(=O)OC3=O,inactive,–
CC(C)=CC1CC(C)CCO1 (stereo unspecified),inactive,–
CC(C)(C)C1=CC(=O)C=C(C(C)(C)C)C1=O,inactive,–
CCCC(O)C(O)CO (stereo unspecified),inactive,–
COc1ccccc1C=O,inactive,–
CCCCCCCC(OC)OC,inactive,–
CCCCCCCCCCCCCCNCCO,inactive,–
CCOC(=O)COc1ccc(C)cc1,inactive,–
c1ccc(Sc2ccccc2)cc1,inactive,–
COc1cccc(O)c1,inactive,–
Cc1cccc(Br)c1,inactive,–
CCc1cccc(C)c1,inactive,–
Brc1ccccn1,inactive,–
CCOB(OCC)OCC,inactive,–
CC(=O)O[C@@H]1C[C@@H]2CC[C@@]1(C)C2(C)C,inactive,–
Oc1cc2ccccc2cc1O,inactive,–

SMILES,outcome,activation
O=C(O)CCCCCCC(=O)O,inactive,–
Cc1ccc(N)cc1O,inactive,–
CCCCCCCCC(C)=O,inactive,–
c1ccc2c(c1)CCC2,inactive,–
Cn1cnc2ncnc(N)c21,inactive,–
Clc1nc2ccccc2s1,inactive,–
CC(=O)c1ccccc1N,inactive,–
OCCN1CN(CCO)CN(CCO)C1,inactive,–
OCCCc1cccnc1,inactive,–
CN(C)CCN1CCOCC1,inactive,–
COc1ccc(C#N)cc1,inactive,–
CC(C)=C1CC[C@@H](C)CC1=O,inactive,–
NCCCC(O)(P(=O)(O)O)P(=O)(O)O,inactive,–
OCCC(O)CO (stereo unspecified),inactive,–
CCOCN(C(=O)CS(=O)(=O)O)c1c(C)cccc1CC,inactive,–
CC(=O)C=O,inactive,–
C=CC(C)C#N (stereo unspecified),inactive,–
CCC(=O)CC(C)CC (stereo unspecified),–,0.22% [at 0.291 µM] (inactive)
